Shown are actives, neighbours in structure and some others; about 11% of the full set was active somewhere.
HPGD inh: inhibitors of human 15-hydroxyprostaglandin dehydrogenase (HPGD); Potency, µM, actives largely listed as inhibitors; AID 894; hit rate 4.3% among 150,000; purified HPGD, NADH fluorescence kinetic, PGE2 substrate; active = well fitted inhibition curve with a large enough effect, not every such curve was filed as active; inconclusive = small, poorly fitted or top-dose-only effect, or another doubt; inactive = no such curve, though single readings can be large or run the other way
Target sequence (P15428 whole entry, looked up): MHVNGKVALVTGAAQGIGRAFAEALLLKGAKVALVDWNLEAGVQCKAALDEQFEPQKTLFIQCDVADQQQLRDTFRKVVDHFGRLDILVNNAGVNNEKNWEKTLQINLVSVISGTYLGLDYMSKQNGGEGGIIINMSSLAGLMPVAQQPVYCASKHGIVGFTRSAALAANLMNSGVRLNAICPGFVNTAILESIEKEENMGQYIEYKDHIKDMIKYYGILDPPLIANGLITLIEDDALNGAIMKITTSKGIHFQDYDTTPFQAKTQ
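20 nM HPGD preincubated 15 min at room temperature with compound in 50 mM Tris-HCl pH 8, 0.01% Tween 20. Started with 1 mM NAD+ and 30 uM prostaglandin E2; NADH fluorescence (360/450 nm) read 5 times over 30-s intervals, last minus first.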
PNC assembly inh: inhibitors of perinucleolar compartment assembly; PC3M PTB-GFP, PNC prevalence imaging, 16 h; stronger effect = lower value; hit rate 3.1% among 140,000; activity change (PNC), negative = inhibition, % at 10 µM; AID 2417;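 active = readout at or below -70, meaning at least 70% loss of cells showing the perinucleolar compartment, a nuclear body marking cancer cells; inconclusive = readout between -30 and a set limit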
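PC3M cells stably expressing PTB-GFP, 750–1000 cells/well, treated 16 h at 37 °C with compound (23 nl of library stock), in duplicate. After paraformaldehyde fixation and Hoechst stain, imaged at 20x; PNC prevalence scored by image analysis.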
GoLoco inh red: blocks human Gai1 binding to RGS12 GoLoco peptide, red readout | P63096 | Gai1:RGS12 GoLoco peptide FP, rhodamine, 10 min | Potency, µM (top dose mostly 61.6 µM), hits mostly inhibitors | hit rate 0.44% among 230,000; active = well fitted inhibition curve with a large enough effect, not every such curve was filed as active; inactive = no such curve, though single readings can be large or run the other way; note: nearly all actives have a fitted effect of over 30% in size
Target sequence (P63096 whole entry, looked up): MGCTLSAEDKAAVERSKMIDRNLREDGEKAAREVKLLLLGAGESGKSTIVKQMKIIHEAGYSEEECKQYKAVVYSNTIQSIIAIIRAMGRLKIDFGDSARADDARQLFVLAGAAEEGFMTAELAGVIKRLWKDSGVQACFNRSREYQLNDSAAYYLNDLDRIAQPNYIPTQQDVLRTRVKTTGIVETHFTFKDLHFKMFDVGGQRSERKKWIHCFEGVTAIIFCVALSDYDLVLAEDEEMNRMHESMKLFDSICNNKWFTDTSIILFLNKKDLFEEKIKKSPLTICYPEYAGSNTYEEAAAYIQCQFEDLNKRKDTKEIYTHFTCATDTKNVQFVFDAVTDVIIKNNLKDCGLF
HTT aggregate: reduces HttQ103-GFP aggregates in PC12 cells. hit rate 1.1% among 220,000. PC12 HttQ103-GFP aggregates, Acumen cytometry, 40 h. AID 1688. Potency, µM (titrated, usually from 46.1 µM), hits mostly inhibitors; note: nearly all actives have a fitted effect of over 60% in size
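PC12 cells with ecdysone-inducible HTT exon1 Q103-GFP, induced by 100 nM tebufenozide, given compounds in a concentration series. GFP aggregates (1–25 um, 6 SD above background) counted in lysates by laser-scanning cytometry, 488 nm excitation.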
ALDH1A1 inh: blocks purified human ALDH1A1 activity. Purified ALDH1A1, NADH fluorescence, propionaldehyde substrate. Potency, µM (doses to about 75.3 µM), hits mostly inhibitors. hit rate 7.3% among 220,000; active = well fitted inhibition curve with a large enough effect, not every such curve was filed as active; inconclusive = small, poorly fitted or top-dose-only effect, or another doubt; inactive = no such curve, though single readings can be large or run the other way
HTT ATP protect: cytoprotection in Huntington HTT-Q103 PC12 cell model | PC12 HTT-Q103 induced, cytoprotection, ATP luminescence, 40 h | Potency, µM (titrated, usually from 56.4 µM), usual class: activators | hit rate 0.14% among 230,000 | AID 1471; note: nearly all actives have a fitted effect of over 45% in size
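Rat PC12, Q103 Htt exon1-GFP fusion, ecdysone promoter; tebufenozide inducer 100 nM final; compound titration; qHTS, 1500 cells/well; ATPlite luminescent read.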
A number is an active result; . = inactive; ? = inconclusive; / = no result given; [ ] = another dose, or the depositor's remark. Unless noted, calls come from the whole dose curve; as a rule, active = well fitted curve in the direction sought with a large enough effect; inconclusive = small, poorly fitted or top-dose-only effect, or another doubt; inactive = no such curve, though single readings can be large; an effect the other way counts as inactive or inconclusive.

SMILES	HPGD inh	PNC assembly inh	GoLoco inh red	HTT aggregate	ALDH1A1 inh	HTT ATP protect
Cc1noc(C)c1-c1nccc(NCc2ccccc2)n1	/	/	7.08µM	/	.	.
CCOC(=O)c1c(NC(=O)c2cccs2)sc(C(=O)N(C)C)c1C	16µM	.	.	.	22µM	.
COc1ccc2c(C)cc(SCC(=O)Nc3ccc(Cl)cn3)nc2c1	.	.	.	.	?	/
Nc1cc2c(cc1O)CCCC2	/	/	.	.	2.24µM	.
Cc1nc(N2CCN(Cc3ccc4c(c3)OCO4)CC2)nc2c1C(=O)CC(c1ccco1)C2 (stereo not drawn)	.	.	.	?	?	.
COc1cc(/C=N/N2C(=O)c3ccccc3C2=O)ccc1O	.	.	.	.	?	/
N#C/C(=C/c1ccc(O)c([N+](=O)[O-])c1)C(=O)Nc1ccccc1	/	/	.	.	?	.
O=S(=O)(c1cnc[nH]1)N1CCc2ccccc21	.	.	.	.	20µM	.
C/C(=N\NC(=O)c1ccc(Cl)c(S(=O)(=O)Nc2ccccc2Cl)c1)c1ccncc1	.	-83	.	.	?	.[10 µM]
CCOC(=O)c1ccc(Oc2nc(OC)cc(OC)n2)cc1	/	/	.	.	.	.
COc1ccc(-n2cccc2/C=C/[N+](=O)[O-])cc1	35µM	.	.	?	?	/
COc1ccc(CN(CCC(c2ccccc2)C2CCOC(C)(C)C2)C(C)=O)cc1 (stereo not drawn)	.	.	.	12.6µM	?	.[10 µM]
O=C(O)C(C(=O)/C=C/c1ccco1)=C1SCCS1	.	.	.	?	13µM	.
Cc1onc(-c2ccccc2Cl)c1C(=O)Nc1ccc(-n2nncc2C(C)(C)C)cc1	.	.	.	.	?	.[0.074 µM]
COc1ccc(OC)c(C2C=C(c3ccc(C)c(C)c3)Nc3nnnn32)c1 (stereo not drawn)	.	.	.	.	20µM	.
CC1CCN(C(=O)CSc2nc3ccccc3s2)CC1	14µM	.	.	.	?	.
CC(C)=NOCc1cccc(-c2cc(-c3ccccc3)no2)c1	/	/	/	/	.[13.5 µM]	.[10 µM]
COc1ccc(C(=O)Oc2cc(/C=N/NS(=O)(=O)c3ccccc3)ccc2OC)cc1	.	.	.	.	3.2µM	.
Cc1ccc(C(=O)C2=C(O)C(=O)N(c3ncccn3)C2c2ccc(F)cc2)o1 (stereo not drawn)	/	/	.	.[9.22 µM]	/	.[10 µM]
CCN(CC)S(=O)(=O)c1cccc(C(=O)N2CC(O)CC2C(=O)OC)c1 (stereo not drawn)	.	.	.	.	.	.
Cc1cc(/C=N/n2cnnc2)c(O)c([N+](=O)[O-])c1	.	-118.2	.	.	.	/
Cc1sc(NC(=O)CSc2nnc(CCNC(=O)c3cccs3)n2C)nc1-c1ccccc1	.	.	.	.	.	.[10 µM]
COc1ccc(N2C(N)=C(C#N)C(c3ccsc3)C3=C2CCCC3=O)c(OC)c1 (stereo not drawn)	.	-109.0	.	.	.	/
Cc1noc(C)c1COC(=O)Cc1ccc(Cl)c(Cl)c1	.	?	.	0.794µM	.	.[0.074 µM]
CCN(CC)S(=O)(=O)c1ccc(S(=O)(=O)N(CC(=O)Nc2ccccc2)Cc2ccco2)cc1	.	.	.	.	8.91µM	.[1.9 µM]
SMILES	HPGD inh	PNC assembly inh	GoLoco inh red	HTT aggregate	ALDH1A1 inh	HTT ATP protect
O=S(=O)(Nc1ccc(Cc2ccncc2)cc1)c1ccc(Br)s1	.	.	.	?	.	.
COc1ccc(-c2cnc(SCC(=O)Nc3ccc4c(c3)OCO4)n2Cc2ccco2)cc1	.	?	.	.	11.2µM	.[10 µM]
c1cnc2ccc(C(c3nnnn3C3CCCC3)N3CCSCC3)cc2c1 (stereo not drawn)	.	-118.9	.	.	.	.[10 µM]
CC(C)Nc1nnc(SCC(=O)NCc2ccc3c(c2)OCO3)s1	/	/	.	.	17.8µM	.
Cn1c(=O)c2[nH]c(CCCCC(=O)O)nc2n(C)c1=O	.	/	.[14.2 µM]	/	?	.[10 µM]
CCOC(=O)c1ccc(NC(=S)N(CCCN2CCN(CC)CC2)Cc2cccs2)cc1	/	/	.	.	?	.
C=CCNC(=O)c1ccc(C(=O)c2ccccc2)cc1	13µM	?	.	.[9.22 µM]	?	.
O=C(O)/C=C\[C@H](O)c1ccc(Cl)cc1	/	/	/	/	/	.[1.9 µM]
Cn1nc(C(=O)Nc2nnc(C3CC3)s2)c2ccccc2c1=O	/	/	.	.	12.6µM	.
CC(NC(=S)N1CCOCC1)c1ccccc1 (stereo not drawn)	.	-121	.	.	.	.[10 µM]
CCOC(=O)c1c(C)c(-c2ccccc2)n(CC(=O)NCCCN(CC)CC)c1C	/	/	.	.	.	.
COc1ccc(C(=O)NCCn2ccc3ccccc32)cc1	.	?	.	.	?	.[1.9 µM]
CCOC(=O)N1CCN(C(=O)c2ccc(CNS(=O)(=O)c3ccc(C)cc3)cc2)CC1	.	?	.	.	.	.
CN1CCN(CCCCOc2ccccc2C=O)CC1	/	/	.	/	22µM	/
O=C1CCC(c2ccccc2)=NN1c1nc2ccccc2s1	.	/	.[14.2 µM]	/	.[13.5 µM]	.[10 µM]
N=C1S/C(=C\c2ccc(-c3ccccc3C(=O)O)o2)C(=O)N1c1ccc2c(c1)OCO2	/	/	.	.	11µM	.
Cc1cc(=O)n(-c2ccc(Cl)cc2)c(=O)[nH]1	/	/	.	.	.	.
CCc1cc2c(=O)n(Cc3ccco3)c(SCc3c(C)noc3C)nc2s1	.	?	.	.	22.4µM	.[10 µM]
CC(=O)c1c(C)nc2cc(Cl)ccc2c1N	.	-95.0	.	.	.	.[0.074 µM]
OB(O)c1csc2ccccc12	.	/	.	/	.	.
CO[C@@H]1C=CO[C@]2(C)Oc3c(C)c(O)c4c(O)c(c(C=NN5CCN(C)CC5)c(O)c4c3C2=O)NC(=O)C(C)=CC=C[C@H](C)[C@H](O)[C@H](C)[C@H](O)[C@H](C)[C@H](OC(C)=O)[C@H]1C	.	/	.	/	.	.
COc1ccc(-c2ccnc(SCC(=O)N3CCN(c4ccccc4)CC3)n2)cc1	/	/	.	.[9.22 µM]	/	.[10 µM]
Cc1noc(C)c1C(=O)N1CCC2(CCCN(C(=O)Nc3ccccc3)C2)CC1	.	/	.	/	.	.
COCc1[nH]nc2c1C1(C(=O)Nc3ccc(F)cc31)C(C#N)=C(N)O2 (stereo not drawn)	.	.	.	.	.	.[0.074 µM]
Cc1ccc(C(=O)Nc2cc(Cl)ccc2OC(=O)c2ccc(C)cc2)cc1	.	.	.	.	.	.
SMILES	HPGD inh	PNC assembly inh	GoLoco inh red	HTT aggregate	ALDH1A1 inh	HTT ATP protect
Cc1cccc(NC(=O)c2ccc(-c3ccccc3[N+](=O)[O-])o2)c1	/	/	.	.[9.22 µM]	2.24µM	.[10 µM]
CCC(=O)N1CCc2cc(Br)cc(S(=O)(=O)CCC(=O)NCc3ccco3)c21	.	-119	.	.	.	.[10 µM]
CCO[P@]1(=O)OC[C@@H]2O[C@H](n3cnc4c(N)ncnc43)[C@H](O)[C@@H]2O1	.	/	.[14.2 µM]	/	.[13.5 µM]	.[10 µM]
COc1ccccc1-n1c(C)c2c(OC)cccc(=O)c2c1C	11µM	?	.	?	?	/
O=C1CN(C(=O)/C=C/c2ccc(Cl)cc2)c2ccccc2N1	/	/	.	.	.	.[10 µM]
COCCNc1ccnc(-c2ccccc2C)n1	/	/	.	/	?	.
